# Assay results published in ChEMBL document CHEMBL3988442, “University of Dundee, Small-Polar-MMV Screening Library” (2021).
# Biological target: T1, Methionyl-tRNA synthetase, putative (Leishmania donovani (strain BPK282A1)) (UniProt E9BF75)
# T1 sequence (whole entry): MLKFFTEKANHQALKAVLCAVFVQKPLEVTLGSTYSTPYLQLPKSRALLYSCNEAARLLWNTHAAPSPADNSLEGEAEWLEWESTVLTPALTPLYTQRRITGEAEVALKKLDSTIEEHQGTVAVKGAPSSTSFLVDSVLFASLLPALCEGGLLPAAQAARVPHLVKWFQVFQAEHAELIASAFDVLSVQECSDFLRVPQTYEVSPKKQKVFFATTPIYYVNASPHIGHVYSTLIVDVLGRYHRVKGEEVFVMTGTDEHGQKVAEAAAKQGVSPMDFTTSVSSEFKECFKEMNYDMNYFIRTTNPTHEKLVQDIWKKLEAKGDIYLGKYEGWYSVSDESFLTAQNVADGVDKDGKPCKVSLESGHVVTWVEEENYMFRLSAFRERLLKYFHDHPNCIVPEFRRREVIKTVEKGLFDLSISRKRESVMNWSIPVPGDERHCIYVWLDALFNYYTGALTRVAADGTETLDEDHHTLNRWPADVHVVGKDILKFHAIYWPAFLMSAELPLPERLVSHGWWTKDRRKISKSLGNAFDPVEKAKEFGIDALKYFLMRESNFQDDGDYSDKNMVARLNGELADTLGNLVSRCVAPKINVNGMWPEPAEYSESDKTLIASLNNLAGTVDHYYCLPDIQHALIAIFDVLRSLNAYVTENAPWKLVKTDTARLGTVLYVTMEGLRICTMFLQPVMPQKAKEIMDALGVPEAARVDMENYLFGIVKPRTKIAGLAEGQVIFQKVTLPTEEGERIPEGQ
# Test: Leishmania donovani Methionine tRNA synthetase (LdMetRS):v7. Dose response assay
# Assay type: functional
# Set-up: conc 80 nM, time 150 minutes
smiles,measurement,setting,value
CN1CCN(C(=O)CNC(=O)c2ccc3ccc(N4CCN(S(C)(=O)=O)CC4)n3c2)CC1,PXC50,"BOTTOM 0.0904, HILLSLOPE 2.137945772, MAX_EFFECT 50.23923445, TOP 52.555747",4.83
same,PXC50,"BOTTOM 3.391781155, HILLSLOPE 3.900764743, MAX_EFFECT 59.59780622, TOP 59.91227163",4.76
FC1(F)CCN(Cc2ccncc2)CC12CCN(c1cccnc1)C2 (stereo unspecified),PXC50,MAX_EFFECT 5.981308411,< 4
same,PXC50,MAX_EFFECT -0.453514739,< 4
Cc1nc(N2CCC(N3CCSCC3)CC2)c2ccsc2n1,PXC50,MAX_EFFECT 8.29015544,< 4
same,PXC50,MAX_EFFECT 9.042553191,< 4
Cc1nnc(NCC2(c3ccccc3)CCOCC2)c(C#N)c1C,PXC50,MAX_EFFECT 7.981220657,< 4
same,PXC50,MAX_EFFECT 16.48148148,< 4
OCc1ccncc1NCc1cnc(-c2ccccn2)s1,PXC50,MAX_EFFECT 2.34741784,< 4
same,PXC50,MAX_EFFECT 7.222222222,< 4
CC(C)N1CCN(c2ccc3ccc(C(=O)NC4CCCC4)cn23)CC1,PXC50,"BOTTOM 0.093, HILLSLOPE 1.274308059, MAX_EFFECT 67.28971963, TOP 100.0",4.24
same,PXC50,"BOTTOM -1.582312145, HILLSLOPE 1.245531895, MAX_EFFECT 64.39909297, TOP 98.29335099",4.24
CC1CCN(c2nc3c(c(C(F)(F)F)n2)CCCCC3)CC1,PXC50,MAX_EFFECT 8.396946565,< 4
same,PXC50,MAX_EFFECT 11.83879093,< 4
CC(C)C[C@H](N)COc1ccccc1N1CCCC1=O,PXC50,MAX_EFFECT 8.074534161,< 4
same,PXC50,MAX_EFFECT 13.85927505,< 4
CCNc1cc(-c2ccccn2)nc(Nc2ccc(F)c(Cl)c2)n1,PXC50,MAX_EFFECT 18.84057971,< 4
same,PXC50,MAX_EFFECT 22.81449893,< 4
CN(CC1CC1)c1ccc2ccc(C(=O)NC3CCCCC3)cn12,PXC50,"BOTTOM 1.124026448, HILLSLOPE 1.465093934, MAX_EFFECT 59.86394558, TOP 70.1166241",4.49
same,PXC50,"BOTTOM 5.503846383, HILLSLOPE 1.186903167, MAX_EFFECT 58.31775701, TOP 100.0",4.05
Cc1c(-c2cc(C(F)(F)F)nc(N3CCC(N)CC3)n2)cnn1C,PXC50,MAX_EFFECT 7.485604607,< 4
same,PXC50,MAX_EFFECT 8.133971292,< 4
Cc1cc(C(=O)NC2CCCC2)cn2c(N3CCN(S(C)(=O)=O)CC3)ccc12,PXC50,"BOTTOM 3.715191159, HILLSLOPE 1.052339001, MAX_EFFECT 54.38596491, TOP 65.94212945",4.67
same,PXC50,MAX_EFFECT 46.875,< 4
Cc1nc(NCc2noc(C3CCCO3)n2)c2ccsc2n1 (stereo unspecified),PXC50,MAX_EFFECT 9.660574413,< 4
same,PXC50,MAX_EFFECT 12.53263708,< 4
CCc1nc(NCCCOC)c2c3c(sc2n1)CCC3,PXC50,MAX_EFFECT 10.43256997,< 4
same,PXC50,MAX_EFFECT 14.35768262,< 4
Nc1noc2ccc(-c3cnc4ccc(NCCn5cccn5)nn34)cc12,PXC50,MAX_EFFECT 13.59649123,< 4
same,PXC50,MAX_EFFECT 13.74045802,< 4
COCCNc1nc(CSc2ccccc2)nc2sc(C)c(C)c12,PXC50,MAX_EFFECT 27.86885246,< 4
same,PXC50,MAX_EFFECT 28.34224599,< 4
Cc1sc2nc(CCN)nc(N3CC(N4CCCCC4)C3)c2c1C,PXC50,MAX_EFFECT 21.14882507,< 4
same,PXC50,MAX_EFFECT 25.06527415,< 4
O=C(O)C1CCCN1c1nc(C2CC2)cc(C(F)(F)F)n1 (stereo unspecified),PXC50,MAX_EFFECT 5.221932115,< 4
same,PXC50,MAX_EFFECT 7.049608355,< 4
